Test results published in PubChem BioAssay AID651871 (Sanford-Burnham Center for Chemical Genomics, 2012).

System: HL-1
Assay: protection of cardiomyocytes from stress damage, SAR follow-up, cell-based, panel, H9c2 and HL-1, ATP luminescence, set 2 (AID 651871);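 also: cells exposed to stressor for 2 h before ATP readout; reference of the scale not given here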
Settings: H9c2/HL-1 cardiomyocytes, 2-deoxyglucose stress, with 2-deoxyglucose, run 14, at 39.5 µM (top of the series)

## COc1ccc2c(c1OC)C(=O)N1c3ccccc3C(=O)N(Cc3cccc(Cl)c3Cl)C21 (stereo unspecified)
  activity (protection/inhibition): 31.8%
